From PubChem BioAssay AID1209 (Sanford-Burnham Center for Chemical Genomics, 2008)
Hit rate of the full screen: of about 190,000 compounds, about 810 (0.43%) were called active. For the sample, actives were picked, then their nearest neighbours and some compounds at random. Unmarked numbers belong to inactive results. Rule as the data show it: active = inhibition above about 50%; inactive = the rest.

Target: Mannose-6-phosphate isomerase (Homo sapiens) (UniProt P34949)
Assay: inhibitors of human PMI, primary screen, biochemical, fluorescence intensity, coupled assay (AID 1209);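 also: plate controls were DMSO vehicle for no effect and wells lacking substrate for full effect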
Conditions: purified PMI enzyme, at 20 µM, hits give high values

Sequence of Mannose-6-phosphate isomerase (Homo sapiens) (P34949 whole entry, looked up): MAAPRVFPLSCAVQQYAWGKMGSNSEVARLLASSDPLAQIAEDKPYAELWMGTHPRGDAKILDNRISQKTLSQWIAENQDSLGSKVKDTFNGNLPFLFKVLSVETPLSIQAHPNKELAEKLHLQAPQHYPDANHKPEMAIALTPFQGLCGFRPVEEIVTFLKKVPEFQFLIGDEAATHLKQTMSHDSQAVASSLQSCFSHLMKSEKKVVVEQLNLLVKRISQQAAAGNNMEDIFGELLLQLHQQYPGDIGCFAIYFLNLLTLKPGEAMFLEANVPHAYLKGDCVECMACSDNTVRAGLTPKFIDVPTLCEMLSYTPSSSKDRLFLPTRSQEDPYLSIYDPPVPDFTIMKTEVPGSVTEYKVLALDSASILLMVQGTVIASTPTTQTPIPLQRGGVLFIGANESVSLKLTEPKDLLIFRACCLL

Row | Compound | inhibition
1 | O=[N+]([O-])c1ccc2c(c1)[nH]c(=S)n2-c1ccccc1 | 58.6% (active)
2 | CN(CCO)C1=CC(=O)CC(C)(C)C1 | -12.5%
3 | CC(=O)/C(N=Nc1c(C)n(C)n(-c2ccccc2)c1=O)=C(\C)O | -44.4%
4 | COc1ccc(-c2csc(Nc3ccc(C)cn3)n2)cc1OC | 7.7%
5 | COc1ccccc1CNc1ccc(N2CCCCC2)cc1 | 67.3% (active)
6 | O=C(NCC(O)c1ccc([N+](=O)[O-])cc1)c1cccc(S(=O)(=O)N2CCCC2)c1 (stereo not given) | 7.8%
7 | O=C(O)C1CCCCC1C(=O)NCc1ccc(F)cc1 (stereo not given) | 13.1%
8 | CCOC(=O)c1sc(NC(=O)c2cc(-c3ccccc3C)nc3ccccc23)c(C#N)c1C | 47.9%
9 | Cc1c(C(=O)OC(C)C(C)C[N+](C)(C)C)oc2ccccc12 (stereo not given) | 1.7%
10 | Cc1c(C(=O)NN)sc(-c2ccccc2)c1C#N | -23.8%
11 | CC(=O)OCCCNc1cc(Sc2ccc(Cl)cc2)c2nonc2c1[N+](=O)[O-] | 30.1%
12 | COc1ccc(CNC(=O)C(c2cccs2)N(C(=O)c2csnn2)C2CC2)cc1 (stereo not given) | 93% (active)
13 | CN(C)CCCN(C(=O)COc1ccc(Cl)cc1)c1nc2ccc(F)cc2s1 | -8%
14 | Oc1c(CN2CCCCC2)cc(COCc2ccccc2)c2cccnc12 | 46.6%
15 | CCc1ccc(C(=O)COC(=O)CCc2nc3ccccc3c(=O)[nH]2)cc1 | -28.6%
16 | COc1ccc(C2C(C#N)=C(N)Oc3n[nH]c(C)c32)cc1Cn1cc([N+](=O)[O-])cn1 (stereo not given) | 7.7%
17 | Cc1ccc(-c2nnn(CC(=O)N(CC(=O)NC3CCCC3)c3ccc(F)c(Cl)c3)n2)o1 | -4.8%
18 | COc1ccc(OC)c(C(C)NC(=O)c2ccco2)c1 (stereo not given) | 7%
19 | C/C(CC(=O)N1CCN(C=O)CC1)=N\NC(=O)c1cc2ccccc2cc1O | 84.9% (active)
20 | O=c1c2c([nH]c3ccc(Br)cc13)CCCC2 | -15.1%
21 | COc1cc(/C=C2\SC(=S)NC2=O)ccc1OS(=O)(=O)c1ccccc1 | 29.8%
22 | CCn1c(SCC(=O)N2CCCc3ccccc32)nnc1-c1ccoc1C | -2.9%
23 | O=C1c2ccccc2C(=O)N1c1ccc(-c2nc3ccccc3o2)cc1 | -2.8%
24 | Cc1ccc(C(=O)CSc2nsc(C)c2C#N)cc1 | 7.2%

Row | Compound | inhibition
25 | Oc1cccc(/C=N/NC(=S)Nc2cccnc2)c1O | 55.6% (active)
26 | CSc1ccc(/C=N/n2c(Cc3ccc(Br)cc3)n[nH]c2=S)cc1 | 14.5%
27 | CCOC(=O)Nc1ccc(OCc2nnc3c4ccccc4c(C)nn23)cc1 | 3.7%
28 | CCOc1ccccc1CN1CCN(S(=O)(=O)CC)CC1 | 3.5%
29 | COc1ccc(CCC(=O)NNC(=S)Nc2cccc(C(C)=O)c2)cc1 | 1.2%
30 | CCOC(=O)COc1ccc2c(C#N)c3ccccn3c2c1 | 41.4%
31 | CN1CCN(c2ccc(NC(=O)c3ccc(-c4ccc(Br)cc4)o3)cc2)CC1 | -0.8%
32 | CC(=O)c1cc2c(O)c(O)ccc2o1 | 81.1% (active)
33 | Cc1oc2c(C)c(O)ccc2c(=O)c1-c1cnn(-c2ccccc2)c1 | -14.8%
34 | Oc1c(C(c2ccccn2)N2CCOCC2)ccc2cccnc12 (stereo not given) | 60.9% (active)
35 | O=c1c2ccccc2nc2c3ccccc3c(NCc3cccnc3)nn12 | 6.3%
36 | Cc1sc(NC(=O)c2cc(-c3ccccc3)nc3ccccc23)c(C(N)=O)c1C | 17%
37 | O=[N+]([O-])c1ccccc1-c1ccc(/C=N/n2cnnc2)o1 | 20.4%
38 | O=C(CN1CCN(c2ccc(F)cc2)CC1)Nc1ccc(-n2cnnn2)cc1 | 3.3%
39 | O=[N+]([O-])c1cc(Cl)c(O)c2ncccc12 | 51.7% (active)
40 | CN(CCO)c1cc(N2CCC3(CC2)OCCO3)c2nonc2c1[N+](=O)[O-] | 6%
41 | C/C(=N\NC(N)=S)C1C2C3CC4C5CC(C42)C1C53 (stereo not given) | 0.3%
42 | COc1ccc(C2CC2/C(C)=N/OC(=O)C2CC2)cc1 (stereo not given) | 2.2%
43 | CCn1ncc(C2=NOC(C(=O)Nc3cccc(O)c3)C2)c1C (stereo not given) | -18.7%
44 | O=C(/C=C/c1ccco1)N1CCN(S(=O)(=O)/C=C/c2ccccc2)CC1 | -3.5%
45 | CCOC(=O)c1cnc(SCC(=O)NCc2cccs2)nc1N | -5.5%
46 | COc1ccc(OC)c(-c2oc3ccccc3c(=O)c2O)c1 | -5.6%
47 | COc1ccc(Cl)cc1-n1c(N)c(C(N)=O)sc1=S | 22.6%
48 | COc1ccc(CC(=O)OCC(=O)NC(=O)NC(C)C)cc1 | 9%

Row | Compound | inhibition
49 | Cc1ccc(NS(=O)(=O)c2cc(C(=O)O)ccc2Cl)c(C)c1 | -31.1%
50 | Cc1nn(C)c(C)c1N1C(=O)c2cccc3c(Br)ccc(c23)C1=O | -0.5%
51 | O=C1c2ccccc2C(=O)N1CCCCN(C(=O)c1cc2ccccc2oc1=O)c1ccc(F)cc1F | 11.5%
52 | C/C(=N\NC(=O)c1ccccc1)c1ccc(C)c([N+](=O)[O-])c1 | 12.4%
53 | CC[n+]1ccc(C[n+]2ccccc2)c2ccccc21 | 96.8% (active)
54 | O=C1CCC([N+](=O)[O-])C(c2ccccc2Cl)N1 (stereo not given) | 2.8%
55 | O=C(Nc1cnn(Cc2ccc(F)cc2)c1)C(c1ccccc1)c1ccccc1 | 16%
56 | CC(C)N(C(=O)Nc1ccc2nccnc2c1)C(C)C | 65.4% (active)
57 | O=C(CSc1nc2c(sc3ccccc32)c(=O)n1CCO)NCC1CCCO1 (stereo not given) | 54% (active)
58 | CCOC(=O)N1CCN(c2cc(N(C)CCO)c([N+](=O)[O-])c3nonc23)CC1 | 20.8%
59 | CCOC(=O)c1cnc2ccccc2c1NCCO | -1.9%
60 | COc1ccc(N2CCC(CNC(=O)Nc3ccccc3)C2)cc1 (stereo not given) | 74.5% (active)
61 | C/C(=N\NC(=O)c1nn(C)c(C)c1Br)c1cccc(NC(=O)c2ccoc2C)c1 | -8.4%
62 | Cc1ccc(C)n1-c1cc(S(=O)(=O)N2CCOCC2)ccc1N1CCCC1 | 9.8%
63 | COc1ccc(-n2c(=S)[nH]c3sc4c(c3c2=O)CCc2ccccc2-4)cc1 | 57.8% (active)
64 | Nc1ccccc1Oc1c(F)c(F)c(Oc2ccccc2N)c(F)c1F | 18.8%
65 | Cc1ccc(Nc2nnns2)cc1 | 57.4% (active)
66 | Cc1c(Br)c([N+](=O)[O-])nn1CC(=O)NCc1ccccn1 | 101% (active)
67 | O=C(CCc1nnc(C2CCCCC2)o1)NCc1ccc(F)c(F)c1 | -5.7%
68 | COc1ccc(/C=N\NC(=O)c2cc(O)c(O)c(O)c2)cc1CN1CCN(c2ccc(F)cc2)CC1 | 58.1% (active)
69 | Cc1cc(C)n(C(=O)c2c([N+](=O)[O-])c(C)nn2C)n1 | 1.5%
70 | O=S(=O)(Nc1ccc(Cl)cc1)c1ccc(N2CCOCC2)c(NC(=S)NC2CC2)c1 | 61.3% (active)
71 | O=C(O)c1ccc2c(c1)C(=O)N(c1cccc(-c3nc4ccccc4s3)c1)C2=O | 102% (active)
72 | Cc1ccc2[nH]c(=O)c(C(c3nnnn3C3CCCC3)N3CCCc4ccccc43)cc2c1 (stereo not given) | 57.3% (active)

Row | Compound | inhibition
73 | Cc1cc2nn(-c3cccc4ccccc34)nc2cc1NC(=O)c1cccs1 | 12.3%
74 | Cc1cc(NC(=O)CSc2ncnc3ccccc23)no1 | 15.8%
75 | O=C(CCn1ccnc1)Nc1ccc2ccccc2c1 | 13.1%
76 | CCOC(=O)C1=C(C)N[C@@]2(O)c3ccccc3C(=O)[C@@]12O | 21%
77 | S=C(NCCN1CCOCC1)N/N=C/c1ccccc1 | 2%
78 | O=C(c1ccco1)N1CCn2c1nc1ccccc12 | -7.1%
79 | O=S(=O)(c1ccc(Br)s1)N1CCC(Cc2ccccc2)CC1 | 1.1%
80 | CCOC(=O)c1c(NC(=O)Nc2ccc(Cl)cc2)sc(C)c1C | 2.4%
81 | CCCCOc1ccc(-c2c(C(=O)Nc3ccccc3)c(C)[nH]c(=S)c2C#N)cc1 | 13.9%
82 | O=S(=O)(Nc1cc(Sc2cccc3cccnc23)c(O)c2ccccc12)c1ccccc1 | 9.2%
83 | COc1cc(NC(=O)C(C)Oc2ccccc2)c(C(=O)O)cc1OC (stereo not given) | 10.7%
84 | CC1=Nn2c(nnc2-c2n[nH]c3c2CCC3)SC1 | 3.5%
85 | Cc1nn(CC(=O)NNC(=S)Nc2ccccc2)c(C)c1[N+](=O)[O-] | 0%
86 | CCOc1ccc(NS(=O)(=O)c2ccc(NC(=S)NC(C)=O)cc2)cc1 | 4.1%
87 | CCOC(=O)C(C)n1cnc2c(nnn2-c2ccc(OC)cc2)c1=O (stereo not given) | -2.7%
88 | COc1ccc(-c2oc3c(CC=C(C)C)c(O[C@@H]4O[C@H](CO)[C@@H](O)[C@H](O)[C@H]4O)cc(O)c3c(=O)c2O[C@@H]2O[C@@H](C)[C@H](O)[C@@H](O)[C@H]2O)cc1 | 5.6%
89 | Cc1cc(O)c2c(c1)C(O)(C1OC(CO)C(O)C(O)C1O)c1cccc(O)c1C2=O (stereo not given) | 2%
90 | CCN(CC)CCNCc1ccc(-c2ccc(Cl)cc2)o1 | -7%
91 | Clc1ccc(CSc2ncn[nH]2)cc1 | 7.1%
92 | NS(=O)(=O)c1ccc(N/N=C/c2ccccc2Br)cc1 | 2%
93 | O=C1CCNc2ccc(-c3ccccc3)cc21 | 3.1%
94 | COc1ccc(OC)c(-n2nnnc2SCC(=O)Nc2ccc3c(c2)OCCO3)c1 | 14.4%
95 | Cc1ccc(Nc2nnns2)cc1C | 47.5%
